Pf growth 48h – Primary qHTS for delayed death inhibitors of the malarial parasite plastid, 48 hour incubation | P. falciparum luciferase growth in erythrocytes, 48 h | Potency, µM (top dose mostly 28.7 µM), most hits filed as inhibitors | 310,000 tested, 5.9% active
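Luciferase-expressing parasites in RBCs, 2% Hct / 0.1% parasitemia final; RPMI 1640 + 0.5% Albumax; 37 C, 5% CO2, one generation; luminescence read-out, lower signal = inhibition.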
CHX counter – Cycloheximide Counterscreen for Small Molecule Inhibitors of Shiga Toxin; cell reporter, cycloheximide protein synthesis inhibition counterscreen; max response, %; 300,000 tested, 12% active; AID 2314, 2010; in the data active means max response mostly above about 13%, no sharp cut-off; inactive means mostly below about 14%; further: read at 38.3 µM for the half of the compounds with a filed dose
Pf growth 96h – Primary qHTS for delayed death inhibitors of the malarial parasite plastid, 96 hour incubation; P. falciparum luciferase reporter growth, 96 h; Potency, µM (titrated, usually from 28.7 µM), hits mostly inhibitors; 320,000 tested, 6.9% active
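Plates of compound plus infected erythrocytes (2% hematocrit, 0.05% parasitemia final) incubate 96 hours, 37 C, 5% CO2. Detection reagent added; reduced luminescence from the parasites' luciferase reporter flags inhibition.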
Shiga inhibitor – A qHTS for Small Molecule Inhibitors of Shiga Toxin | 290,000 tested, 9.2% active | inhibition, % at 38.7 µM | Vero cells, Shiga toxin protein synthesis inhibition reporter; in the data active means inhibition mostly above about 28%, no sharp cut-off; inactive means mostly below about 43%
Numbers stand for hits; 0 = inactive; ? = inconclusive; - = no result given; [ ] = remark or other dose. Rows were chosen to be rich in hits. Some 21% of all compounds tested hit in one or more screens of this group. Unless noted, the call rests on the fitted dose curve; in most records, active means well fitted inhibition curve with a large enough effect; inconclusive means small, poorly fitted or top-dose-only effect, or another doubt; inactive means no such curve, though single readings can be large or run the other way.

SMILES	Pf growth 48h	CHX counter	Pf growth 96h	Shiga inhibitor
O=C(Nc1ccccc1SCC1CSc2nc3ccccc3c(=O)n21)c1ccccc1 (stereo not given)	?	0	?	0
CN(C)CCNS(=O)(=O)c1ccc(N2CCN(c3ccc(F)cc3)CC2)c([N+](=O)[O-])c1	11.7µM	0	?	0
Cc1cccnc1NC(=S)NC(=O)/C=C/c1ccco1	0	71	-	152
CCc1c(C)nc2cc(-c3ccc(OC)cc3)[nH]n2c1=O	?	32	0	130
CCOC(CNC(=O)c1ccc2c(c1)ncn2-c1ccccc1OC)OCC	?	0	0	0
COc1ccccc1C(=O)Nc1nnc(SCC(=O)NC2CCCC2)s1	0	62.6	0	166.4
COc1ccc(CN(C2CCCCC2C)S(=O)(=O)c2ccc(S(=O)(=O)N(C)C)cc2)cc1OC (stereo not given)	13.1µM	0	?	0
CN(c1ccc(C(=O)N/N=C/c2cccc([N+](=O)[O-])c2)cc1)S(=O)(=O)c1ccccc1	6.6µM	0	?	0
O=Cc1cccc(OCc2cccc3ccccc23)c1	0	34	0	63
CCCCN1C(=O)C2(OCCCO2)c2cccc(C)c21	0	0	0	0
COc1ccc(-n2nc3c(c2NC(=O)C2CCCC2)CS(=O)(=O)C3)cc1	?	0	0	0
Cc1ccc(C)c(CN2CCC(n3nccc3NC(=O)CCCc3ccccc3)CC2)c1	?	0	0	0
c1cc(-c2cccs2)nc(-c2cccs2)c1	0	45.6	0	52.7
O=C(CCNS(=O)(=O)c1cccs1)N1CCCCCC1	0	33	?	102
C=CCOc1c(Br)cc(CNc2ccc(NC(=O)C(C)C)c(OC)c2)cc1OC	?	0	8.3µM	0
Cc1ccc(C(=O)Nc2ccc(C(=O)N/N=C/c3c[nH]c4ccccc34)cc2)cc1	0	0	0	0
CC(C)(C)N1C(=O)[C@H]2[C@@H](c3ccc(Br)cc3)N3C(=O)N(c4ccccc4)C(=O)[C@@]3(C)[C@H]2C1=O	?	0	13µM	0
O=[N+]([O-])c1ccc2nc(-c3ccc(OC(F)F)cc3)cn2c1	0	45	0	73
Cc1cncc(C(=O)O)[n+]1[O-]	0	-	0	-
CCc1ccc(/C(C)=N/NC(=O)c2c[nH]c3ccccc23)s1	?	18	0	0
CC1CN(c2oc(-c3cccs3)nc2C#N)CC(C)O1 (stereo not given)	10.4µM	0	0	0
CC(C)=CC(=O)Nc1nnc(-c2ccccc2)s1	0	46	0	14
COc1ccccc1OCc1ccc(C(=O)NC2CCCCC2)o1	0	0	0	0
COc1ccc(/C=N/NC(=O)c2ccccc2F)cc1CN1CCN(c2ccc(F)cc2)CC1	0	0	?	0
COc1ccc(NC(=O)c2ccc(NC(=O)COC(=O)CC(NC(=O)c3ccccc3Cl)c3ccccc3)cc2)cc1 (stereo not given)	0	22	0	0
SMILES	Pf growth 48h	CHX counter	Pf growth 96h	Shiga inhibitor
COc1cc([N+](=O)[O-])ccc1Nc1nc(C)cc(C)n1	0	0	9.3µM	0
Cc1nn(Cc2ccccc2)c(Cl)c1/C=C1\NC(=S)NC1=O	0	0	0[1.15 µM]	0
O=c1c2ccccc2c(-c2ccccc2)nn1Cc1ccc(Cl)cc1	?	0	0	0
Cc1ccccc1C(=O)Oc1ccccc1C(=O)N1CCOCC1	0	0	8.3µM	0
COCc1ccc(C(=O)NC(C)c2cnn(-c3ccccc3C)c2C)o1 (stereo not given)	0	0	0	0
CS/C(N)=C(C#N)/C(C#N)=C(\N)SC	-	0	-	0
COc1ccccc1C(=O)Nc1ccc2c3c(cccc13)CC2	0	38	0	87
CCOc1ccc(CCNC(=O)C(C)N2C(=O)CC(C)(C)Sc3ccccc32)cc1 (stereo not given)	?	0	0	0
Cc1cccc(NC(=S)NCc2ccc3c(c2)OCO3)c1	0	0	0	0
CCCC(=O)c1c[nH]c(C(=O)NCCc2ccccn2)c1	0	16	0	0
O=[N+]([O-])c1cccc(N/N=C/c2cccc3ccccc23)c1	0	30	0	42
O=C(NCCc1cn2ccccc2n1)c1cc(COc2c(F)cccc2F)on1	0	17	0	0
COc1ccc(-n2ncc3c(NCc4cccs4)ncnc32)cc1	0	38	-	145
CN(C(=O)Nc1ccc(Cl)c(Cl)c1)c1ccccc1C(=O)O	0	0	0	0
COC(=O)C(NS(=O)(=O)c1cccc(S(=O)(=O)NC(C(=O)OC)c2ccccc2)c1)c1ccccc1 (stereo not given)	0	0	?	0
N/C(=N\OC(=O)c1ccc(=O)n(Cc2ccc(Cl)cc2)c1)c1ccccn1	11.7µM	0	13.1µM	0
COc1cc(C)ccc1OCCCON1C(=O)CCC1=O	-	0	0	20
COc1cccc(NC(=O)CCCN2C(=O)C3CC=CCC3C2=O)c1 (stereo not given)	0	0	0	0
Cc1ccc2nc(-c3ccc(NC(=O)CN4C(=O)NC(C)(c5ccc(OC(F)F)cc5)C4=O)cc3)sc2c1 (stereo not given)	0	30	0	99
CC(C)(C)c1ccc(-c2nc(NCc3cccnc3)c3ccccc3n2)cc1	?	51	0	76
Cc1c(C(=O)c2ccccc2)c2ccccn2c1CCc1ccccn1	0	0	0	0
CC(=O)c1ccc(C(=O)N2CCCC(CCC(=O)N(C)CCc3ccccn3)C2)s1 (stereo not given)	0	0	0	0
O=C(Nc1cc(S(=O)(=O)Nc2ccc(Cl)cc2)ccc1O)c1ccc(S(=O)(=O)N2CCCCCC2)cc1	0	0	0	0
CC(C)(C)OC(=O)N/N=C\c1cccnc1	0	0	0	0
CN(C)CCNC(=O)Cn1ccc2cc(S(=O)(=O)N3CCCCC3)ccc21	0	0	0	0
SMILES	Pf growth 48h	CHX counter	Pf growth 96h	Shiga inhibitor
CCN(CC)CCN1CCn2c3c(c4cc(C)ccc42)CCCC31 (stereo not given)	3.7µM	0	9.3µM	0
CCN(CC)CCN(C(=O)c1ccc(Br)s1)c1nc2cc3c(cc2s1)OCCO3	0	0	0	0
CC(NS(=O)(=O)/C=C/c1ccccc1)c1ccccc1 (stereo not given)	0	0	0	0
Cc1ccc(C(C)C)c(OCc2ccc(C(=O)N/N=C/c3ccc(O)cc3O)cc2)c1	2.6µM	0	?	0
COc1ccccc1OCCNC(=O)c1cc(SC)ccc1Cl	0	0	0	0
COc1ccccc1Cc1nc(-c2cccnc2)no1	?	37	0	55
O=C(Cc1ccccc1)OCCN1CCOCC1	0	0	?	0
COc1cccc(NC2c3ccccc3C(=O)N2Cc2ccco2)c1 (stereo not given)	-	0	?	0
Cc1ccc(-n2nnnc2Sc2ccc(S(=O)(=O)NCCN(C)C)cc2[N+](=O)[O-])cc1	?	0	?	0
Cc1cc(S(=O)(=O)NCc2ccco2)c(C)s1	0	0	7.4µM	0
CC1(c2ccc(OC(F)F)cc2)NC(=O)N(CC(=O)Nc2ccc3c(c2)OCO3)C1=O (stereo not given)	0	0	0	0
CN=c1scc(C)n1/N=C/c1cc(Br)c(O)c(Br)c1	0	18	0	0
COc1ccc(C)cc1S(=O)(=O)N1CCN(C)CC1c1ccccc1 (stereo not given)	0	-	0	-
O=C1CCN(Cc2ccc(O)cc2)CCN1[C@H](CO)c1ccccc1	?	0	0	0
COc1ccc(CNC(=O)CN(c2ccccc2)S(=O)(=O)c2ccccc2[N+](=O)[O-])cc1	0	0	0	0
